We go through 14 compounds from ChEMBL document CHEMBL1157539, “Thousands of chemical starting points for antimalarial lead identification” (Nature, 2010).

Usually Inhibition stands for the relative decrease from the control value, in per cent.

This test concerns Plasmodium falciparum. Nature of the test: GSK_TCMDC: Inhibition of Plasmodium falciparum 3D7 in whole red blood cells, using parasite LDH activity as an index of growth. Test compounds present at 2uM. The format is functional.
As to `O=C(/C=C/c1ccc(Cl)c(Cl)c1)NC1CCC(CN2CCC(c3c[nH]c4ccccc34)CC2)CC1` (centres undefined), the Inhibition worked out at 100%.
For `C=CCOc1ccccc1CNCC(O)c1cccc(C(F)(F)F)c1` (centres undefined), the Inhibition is on record as 99%.
The same measure for `Oc1ccccc1CN1CCC(CCOC(c2ccccc2)c2ccc(Cl)cc2)CC1` (centres undefined): 97%; for `CC(=O)Nc1ccc(OCCN(CC(C)(C)C)c2ccc(C#N)c(C(F)(F)F)c2)c(Cl)c1`: 87%; for `CC[C@H]1C[N+]2([O-])CC[C@@H]1C[C@H]2[C@H](O)c1cc(-c2ccccc2)nc2ccc(OC)cc12`: 99%.
The same measure for `O=C(Nc1ccc(CN2CCC(c3c[nH]c4ccc(O)cc34)CC2)cc1)c1ccc(-c2ccccc2)cc1`: 100%; for `Cc1ccc(CC(C)NCC(O)c2cccc(C(F)(F)F)c2)c(C)c1.Cl` (centres undefined): 99%; for `CCCc1cc(O)c2c3c(c(=O)oc2c1)CN(C)CC3`: 98%.
The result for `CC[C@H]1CN2CC[C@@H]1C[C@H]2[C@H](O)c1cc(-c2ccc(Cl)c(Cl)c2)nc2ccc(O)cc12` reads 98%.
For `CCCCCc1cc(O)c2c(c1)OC(C)(C)CC2C1=CCN(Cc2cccnc2)CC1.Cl.O` (centres undefined), the Inhibition is 97%.
The same measure for `CN1CC=C(c2c[nH]c3ccc(OCc4ccccc4)cc23)CC1`: 95%; for `CC[C@H]1CN2CC[C@H]1C[C@H]2[C@H](O)c1cc(-c2ccccc2F)nc2ccc(OC)cc12.Cl`: 99%.
The result for `Cc1[nH]c2cc(F)ccc2c1C1=CCN(CCCCC2(C)C(=O)Nc3c(F)cccc32)CC1` (centres undefined) reads 96%; that for `CC[C@H]1CN2CC[C@H]1C[C@H]2[C@H](OC(=O)c1ccccc1)c1cc(C#N)nc2ccc(OC)cc12`, 97%.
